Measurements published in PubChem BioAssay (NCI).
The panel holds about 79,000 compounds, 15% with a hit somewhere; the sample as a whole holds those more often. Active and inactive are the calls of the source. No stated cut-off is given here; in the data, active means growth inhibition above about 70%; inactive means the rest. Where a SMILES comes first, the peptide text is derived from it. The star is where a group is joined. Trt = c1ccc(C(c2ccccc2)(c2ccccc2)*)cc1; Cbz = O=C(OCc1ccccc1)*; Bz = O=C(c1ccccc1)*

experiment: NCI Yeast Anticancer Drug Screen. Data for the bub3 strain (AID 167); conditions: S. cerevisiae bub3 mutant strain, at 50.0 µM, active compounds read high
In short: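 Part of a panel of yeast mutants defective in DNA damage repair or cell cycle regulation. Each strain is grown with compound, and inhibition is calculated relative to solvent-treated cultures.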

Compound | growth inhibition
C#CCNC(=O)NC(CCCCNC(=O)OCc1ccccc1)C(=O)OCc1ccccc1 (stereo not given) | 3.55% (inactive)
Cc1ccc(N=C=Nc2ccc(C)cc2)cc1 | 2.85% (inactive)
OCC(F)(F)C(F)(F)C(F)(F)C(F)(F)C(F)(F)C(F)(F)C(F)(F)C(F)F | 5.15% (inactive)
OC(CCCN1CCN2CCc3[nH]c4ccccc4c3C2C1)c1ccc(F)cc1 (stereo not given) | 1.3% (inactive)
Cc1ccc(C(=O)/C(C#N)=C/Nc2c(C)n(C)n(-c3ccccc3)c2=O)cc1 | 19.5% (inactive)
COC1OC2COC(c3ccccc3)OC2C(OC(C)=O)C1OS(=O)(=O)c1ccc(C)cc1 (stereo not given) | -4.65% (inactive)
Nc1ccc(N=Nc2c(S(=O)(=O)O)cc3cc(S(=O)(=O)O)cc(O)c3c2O)cc1 | 6.55% (inactive)
O=C(c1ccccc1)C1CCCCN1C(=O)c1ccccc1 (stereo not given) | 27.9% (inactive)
O=C(Cn1c(=O)oc2ccc(C(=O)c3ccc(F)cc3)cc21)c1ccccc1 | -0.2% (inactive)
COc1cc(/C=C(\C#N)c2ccccn2)cc(Br)c1O | 25.8% (inactive)
CCC(NC(C)c1ccccc1)C(O)c1ccc(OCc2ccccc2)c(OCc2ccccc2)c1 (stereo not given) | 91.5% (active)
CC(=O)Nc1ccc2nc(/C=C/c3ccc(N(C)C)cc3)c(=O)oc2c1 | 20.1% (inactive)
CC(C)CCN(CC(C)C)C(=O)c1ccc([N+](=O)[O-])cc1 (tested in a mixture with another compound) | -5.6% (inactive)
CNC(CCCC1CCCCC1)C(=O)O (stereo not given) | 12.8% (inactive)
C(=C\c1csnn1)/c1ccc(/C=C/c2csnn2)cc1 | 5.3% (inactive)
CC(SC(=S)N1CCOCC1)C(=O)O (stereo not given) | -6.05% (inactive)
CC(C)(C)C(=O)C(C(c1ccccc1)N1CCOCC1)N1CCOCC1 (stereo not given) | 5.7% (inactive)
CC(=O)CC(=O)NC(C)(C)CC(C)(C)C | -34.8% (inactive)
COC1OC(CCl)C(Cl)C(Cl)C1O (stereo not given) | 5.9% (inactive)
O=c1cc(N2CCOCC2)n2c(ccc3ccccc32)n1 | 22% (inactive)

Compound | growth inhibition
CC(=O)OCC1OC(n2c3c(c(-c4ccc(Cl)cc4)c(C#N)c2=S)C(=O)CC(C)(C)C3)C(OC(C)=O)C(OC(C)=O)C1OC(C)=O (stereo not given) | 23.4% (inactive)
CCCC(C)NC(=O)c1ccc(Cl)c(Cl)c1 (stereo not given) | 9.15% (inactive)
O=c1[nH]c(=O)n(C2CC(O)C(CO)O2)c2ncncc12 (stereo not given) | -10.1% (inactive)
CC1C(O)CC2(C(C)C)CC12 (stereo not given) | -18.1% (inactive)
CCOC(=O)c1ccc(OCC)cc1O | -30.4% (inactive)
Nc1c(Cl)cc2c(c1Br)Cc1cc(F)ccc1-2 | 14.8% (inactive)
CNC(=S)N(C)/N=C/c1ccccc1 | -7.15% (inactive)
O=C(NC/C=C/Br)Oc1cccc2ccccc12 | 2.85% (inactive)
COC(=O)C(CSC(=O)c1ccccc1)NC(=O)CNC(=O)CNC(=O)C(CCCCNC(=O)OCc1ccccc1)NC(=O)CNC(=O)C(CSC(c1ccccc1)(c1ccccc1)c1ccccc1)NC(=O)OCc1ccccc1 (stereo not given) (Cbz-C(Trt)GK(Cbz)GGC(Bz)-OMe; configuration not given here) | -53.1% (inactive)
CC1(C)C(=O)/C=C\C(=O)C(C)(C)C2=CC=C(O2)C(C)(C)C(=O)C(Br)C(Br)C(=O)C(C)(C)C2=CC=C1O2 (stereo not given) | -34.9% (inactive)
CCc1c2c(nc3ccc(O)cc13)-c1cc3c(c(=O)n1C2)COC(=O)[C@]3(O)CC | 7.5% (inactive)
C[N+](C)(C)C1C2(CCCCC2)NC(=O)C12CCCCC2 (stereo not given) | -5.85% (inactive)
O=C(NNC(=O)C(F)(F)F)C(F)(F)F | -12.8% (inactive)
CC(Cc1ccccc1)c1ccccc1 (stereo not given) | -0.05% (inactive)
OC1C(OCc2ccccc2)OC(COCc2ccccc2)C(OC2OC(COCc3ccccc3)C(OCc3ccccc3)C(OCc3ccccc3)C2OCc2ccccc2)C1OCc1ccccc1 (stereo not given) | -3.3% (inactive)
CCCCOC(=O)c1cccc2c1-c1ccccc1C2=O | 13.8% (inactive)
C=CCn1c(SC)nc2c(c1=O)CCCC2 | 7.55% (inactive)
CCCCCCCCCCCCCCCCCC(=O)Nc1nc(N)nc(N)n1 | -5.15% (inactive)
O=C(O)c1ccc(CC2CCCC2)cc1 | -2.35% (inactive)
CCC(=O)c1cccc(-c2ccccc2)c1CC | -22.6% (inactive)
